Shown are actives, neighbours in structure and some others; about 3.2% of the full set was active somewhere.
pS6 MEF inh = Acumen qHTS Assay for Inhibitors of the mTORC1 Signaling Pathway in MEF (Tsc2-/-, p53-/-) Cells: Sytravon; Tsc2-/- p53-/- MEF, phospho-rpS6 immunofluorescence/PI, 24 h; Potency, µM (top dose mostly 38.3 µM), usual class: inhibitors; hit rate 0.78% among 44,000; AID 493208, 2011; further: nearly all actives have a fitted effect of over 50% in size
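Read-out: phospho-S6 Alexa-488 intensity over PI intensity per well, scored as % active cells using thresholds from rapamycin (7.5 nM) and DMSO controls. Tsc2-/-, p53-/- MEFs exposed to compound for 24 h; PI cell count recorded as viability.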
S16 F2sN tox = Cell viability qHTS assay in S16 Pmp22-F2sN cells. S16 Pmp22-F2sN Schwann cells viability, CellTiter-Glo, 24 h. Potency, µM (doses to about 57.5 µM), usual class: cytotoxic. hit rate 0.48% among 43,000; further: nearly all actives have a fitted effect of over 65% in size
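Luminescence from CellTiter-Glo, read by CCD camera after a 15 min room-temperature incubation, served as the viability signal. Reporter Schwann cells (S16 Pmp22-F2sN) had been treated with pin-transferred compounds for 24 h at 37C.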
p53null 32C kill = qHTS Screen for Compounds that Selectively Target Cancer Cells with p53 Mutations: Cytotoxicity of p53 Null Cells at the Permissive Temperature; Potency, µM (titrated, usually from 46.1 µM), most hits filed as cytotoxic; H1299-neo p53 null cells, ATP luminescence, 24 h, 32C; hit rate 0.62% among 55,000; AID 903, 2007; further: nearly all actives have a fitted effect of over 55% in size
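Cells lacking p53 (H1299-neo) are plated at 600 per well and allowed to settle overnight at 37C. Test compounds (up to 46 uM) are added and held 24 hours at 32C, then ATP is quantified by luminescence.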
p53null 39C kill = qHTS Screen for Compounds that Selectively Target Cancer Cells with p53 Mutations: Cytotoxicity of p53 Null Cells at the Nonpermissive Temperature; Potency, µM (series often up to 46.1 µM), most hits filed as cytotoxic; hit rate 0.97% among 55,000; H1299 p53-null (neo) cells, 39C, ATPlite viability, 24 h; further: nearly all actives have a fitted effect of over 50% in size
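Concentration-response (up to 46 uM) was run for 24 h at the nonpermissive 39C on H1299-p53A138V or H1299-neo cells. ATP content was measured with ATPlite luminescence. AC50 values were Hill-modeled after normalizing between DMSO and 100 uM tamoxifen killing.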
PMP22 txn = Cell-based coincidence reporter assay to measure PMP22 gene transcription in S16 Pmp22-F2sN cells - Primary screen; S16 Pmp22-F2sN Schwann cells (luciferase reporters placed in the Pmp22 gene), FLuc/NLuc coincidence luminescence, 24 h; Potency, µM (top dose mostly 57.5 µM), hits mostly inhibitors; hit rate 2% among 43,000; active means clear falling dose curves in both reporters; inconclusive means both reporters move, but less clearly or upward; inactive means either reporter flat; the % is the NLuc reporter signal
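Transcriptional readout in edited S16(c9) cells: two luciferases reported from the Pmp22 locus, measured in turn after 24 h compound incubation.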
Numbers stand for hits; i = inactive; ? = inconclusive; nt = no result given; [ ] = dose if it differs, or a comment. Unless noted, the call rests on the fitted dose curve; in most records, active means well fitted curve in the direction sought with a large enough effect; inconclusive means small, poorly fitted or top-dose-only effect, or another doubt; inactive means no such curve, though single readings can be large; an effect the other way counts as inactive or inconclusive.

SMILES	pS6 MEF inh	S16 F2sN tox	p53null 32C kill	p53null 39C kill	PMP22 txn
COc1ccc(N2CCN(C(=O)c3c(C)oc4ncnc(N5CCCCC5)c34)CC2)cc1	i	i	i	i	i
O=C(Nc1nnc2n1CCS2)c1cc(C(F)(F)F)cc(C(F)(F)F)c1	i	?	i	i	8.9µM
COc1ccc(NCc2cc3cc4c(cc3n(CC(=O)Nc3cccc(F)c3)c2=O)OCO4)cc1	i	i	i	i	?
Cc1ccc(-n2c(C)cc(/C=C(\C#N)C(=O)Nc3ccc(C)c(C)c3)c2C)cc1	i	i	i[9.22 µM]	i	i
CN1CCc2c(sc(NC(=O)CSc3ccccc3)c2-c2nc3ccccc3s2)C1	?	i	i	?	?
Cc1ccc(Cl)cc1NC(=O)c1cc(-c2ccc3c(c2)OCCO3)on1	i	i	?	?	i
O=C1CN(C(=O)Cc2ccc(F)cc2)C(c2ccccc2)c2cc(Cl)ccc2N1 (stereo unspecified)	i	i	i	i	i
Cc1ccccc1OCCn1c(CCNC(=O)C2CCCCC2)nc2ccccc21	i	i	i	i	i
Cc1ccc2c(CC(=O)Nc3nnc(C(C)C)s3)coc2c1C	i	i	i	i	?
CCN1CCN(C(=O)Cn2ncc3c4ccccc4n(Cc4c(C)cc(C)cc4C)c3c2=O)CC1	16µM	?	i	?	?
COC(=O)C1=C(C)N=C2SCCC(=O)N2C1c1ccc(OCc2ccccc2)c(OC)c1 (stereo unspecified)	i	i	i	i	i
Cc1c(C(=O)N(C)C)sc2c1c(=O)n(-c1ccc(F)cc1)c(=O)n2Cc1cc(=O)n2ccccc2n1	i	i	i	i	i
CN(Cc1ccccc1)C(=O)c1cc2c(s1)-c1ccc(Cl)cc1SC2	i	?	i	2µM	i
COc1ccc2cc(CNc3ccccc3)c(=O)n(CC(=O)Nc3ccc(C)cc3C)c2c1	7.4µM	i	i	i	i
COc1cccc(-c2nnc(-c3ccc(C)o3)o2)c1	nt	nt	13µM	13µM	nt
CCOC(=O)c1ccc(N2C(=O)c3n[nH]c(-c4ccco4)c3C2c2ccc(C)cc2)cc1 (stereo unspecified)	?	i	i	?	?
CCCN(CCC)C(=O)CSc1nnc2cc(C)c3cc(C)cc(C)c3n12	i	i	i	i	i
Cc1ccc(C(=O)Nc2ccccc2C(=O)O)cc1S(=O)(=O)N1CCCCCC1	i	i	5µM	10µM	i
O=C(CC(c1ccccc1)c1cc(Br)ccc1O)NCC1(c2ccccc2)CCCC1 (stereo unspecified)	i	nt	?	16µM	nt
Cc1nc2ccc(S(=O)(=O)NC(C(=O)N3CCN(c4ccc(Cl)cc4)CC3)C(C)C)cc2s1 (stereo unspecified)	i	i	?	i	i
Oc1cccc(C(Nc2ccccn2)c2ccc3cccnc3c2O)c1Cl (stereo unspecified)	?	nt	?	4µM	nt
CN(C)c1ccc(C2C=C(c3ccccc3)Nc3nnnn32)cc1 (stereo unspecified)	?	i	?	7.9µM	?
CCCN1CCN(c2ncnc3sc(C(=O)Nc4ccc(C(C)C)cc4)c(C)c23)CC1	?	?	i	i	?
CCOC(=O)c1cc(S(=O)(=O)N2CCN(c3cccc(C)c3)C(C)C2)[nH]n1 (stereo unspecified)	i	?	i	i	i
O=C(NCCc1ccc(Cl)cc1)c1nc(-c2cccc(F)c2)n2c1CCCCC2	i	i	i	i	i
SMILES	pS6 MEF inh	S16 F2sN tox	p53null 32C kill	p53null 39C kill	PMP22 txn
CC1Cc2ccccc2N1C(=O)CSc1nnc(-c2ccccc2Cl)o1 (stereo unspecified)	i	i	i	i	i
Cc1nnc(N2CCC(C(=O)NCc3ccc(F)cc3)CC2)c2nn(-c3ccc(Cl)cc3)c(C)c12	i	i	i	i	?
CCN(CCO)C(=O)CC(c1ccccc1)c1cc(Br)ccc1O (stereo unspecified)	nt	nt	i	i	nt
O=C(CSc1nc2ccsc2c(=O)n1-c1ccc(Cl)cc1)NCc1ccc(Cl)cc1	i	i	i	i	?
CCOc1ccc(NC(=O)c2ccc(N)cc2)cc1	nt	nt	11µM	?	nt
Cc1cc(C)cc(N2C(=O)CS(=O)(=O)C23C(=O)N(C)c2ccccc23)c1 (stereo unspecified)	i	i	i	i	i
Cc1cccc(NC(=O)CSc2nc(-c3cccs3)cc(C(F)(F)F)c2C#N)c1	i	?	i	?	15µM
Cn1c(=O)oc2cc(S(=O)(=O)N3CCC(C(=O)N4CCN(c5ccc(Cl)cc5)CC4)CC3)ccc21	i	?	i	i	13µM
O=C(Cn1cc(S(=O)(=O)Cc2cccc(Cl)c2)c2ccccc21)Nc1ccccc1C(F)(F)F	18µM	?	i	i	?
O=C(CSc1nc2c(oc3ccccc32)c(=O)[nH]1)Nc1cccc(Cl)c1	i	i	10µM	10µM	?
O=C(Nc1cccc(Cl)c1)c1cc(-c2ccc3c(c2)OCCO3)on1	i	i	?	?	i
CCc1cccc(C)c1NC(=O)Cn1nc(C)n2cccc2c1=O	?	i	i	13µM	i
Cc1cc(OC(=O)c2cc(-c3ccc4c(c3)OCCO4)on2)ccc1Cl	i	i	i	16µM	i
CCCN1CCN(c2ncnc3sc(C(=O)Nc4ccc(OC(F)(F)F)cc4)c(C)c23)CC1	16µM	?	i	i	?
COc1ccc(-c2nnc(SC(C)C(=O)O)o2)cc1 (stereo unspecified)	i	i	?	16µM	i
COc1ccc2cc(CNc3ccc(C)cc3)c(=O)n(CC(=O)Nc3ccc(C)cc3Cl)c2c1	i	i	i	i	?
CCc1ccc(NCc2cc3ccc(OC)cc3n(CC(=O)Nc3c(C)cc(C)cc3C)c2=O)cc1	i	i	i	i	?
Cc1ccc(Cl)cc1N1CCN(C(=O)c2ccc(CS(=O)c3ccccc3)o2)CC1 (stereo unspecified)	?	?	i	i	10µM
O=C(Nc1cccc2cccnc12)c1cccc2ccccc12	i	i	i	i	?
CCc1ccc(NC(=O)CSc2nnc3[nH]c(=O)cc(-c4ccccc4)n23)cc1	i	i	2.5µM	?	i
O=C(NCCc1nc2ccccc2n1CCOc1ccc(Cl)cc1)C1CCCCC1	i	nt	i	13µM	nt
COc1ccc(Cl)cc1NC(=O)CSc1nnc2[nH]c(=O)cc(-c3ccccc3)n12	i	i	2.5µM	i	?
